Drawing on PubChem BioAssay (NCI), this text covers growth for 22 molecules.

Compounds without any hit were thinned out: in the full panel of roughly 83,000, 20% have a hit.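 The endpoint reported here, percent growth, reads 100 for growth as untreated, 0 for no net growth and -100 for all cells dead.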 A number with no mark means an inactive call. Activity calls are given as the source filed them. Rule for the calls: active = growth percent below 10; inactive = the rest.

Assay in all cases: NCI-60 one-dose screen, 48 h (100 = growth as untreated, 0 = no growth, -100 = all killed)
Details in all cases: 10 µM unless noted

Assay [1] has as its system NCI-H23 lung.
Assay [2] deals with NCI-H226 lung.
The test system of assay [3] is NCI-H322M lung.
The subject of assay [4] is HOP-62 NSCLC.
The subject of assay [5] is NCI-H460 lung.
The subject of assay [6] is HOP-92 NSCLC.
Assay [7] deals with NCI-H522 lung.
Assay [8] concerns A549/ATCC NSCLC.
Assay [9] concerns 786-0 renal.
Assay [10] has as its system COLO 205 colon.

Turning to `O=C1COCCN1c1ccc(NCc2cn(Cc3ccc(F)cc3)c3ccccc23)cc1`, the growth in assay [1] is 58.9%; in assay [2], -56.5% (active); in assay [3] it was 87.3%; in assay [4] it was 62.5%; in assay [5], 15.4%; in assay [6], 68.2%. Besides, the growth is 58.1% in assay [7], 48.4% in assay [8], 67.1% in assay [9] and 5.22% (active) in assay [10].
Take `C[N+](C)(C)c1ncnc2[n-]cnc12`: the growth in assay [1] was 57.8%; in assay [2] it was 90.4%; in [3], 105%; in assay [4], 105%; in assay [5] it was 100%; in assay [6], 83.2%. Besides, the growth in assay [7] is 68.9%; in assay [8], 100%; in assay [9] it was 72.7%; in [10], 103%.
`COC(=O)[C@]1(C)CC[C@]2(C)CC[C@]3(C)C(=CC(=O)[C@@H]4[C@@]5(C)CCC(=O)NC(C)(C)[C@@H]5CC[C@]43C)[C@@H]2C1`: the growth is -77.5% [100 µM] (active) in assay [1]; -58.3% [100 µM] (active) in assay [2]; 29.1% [100 µM] in assay [3]; -70.8% [100 µM] (active) in assay [4]; -17.2% [100 µM] (active) in assay [5]; -85.6% [100 µM] (active) in assay [6]. In addition, the growth in assay [7] was -73.4% [100 µM] (active); in assay [8] it was 9.53% [100 µM] (active); in [9] it was -70.9% [100 µM] (active); in assay [10], -51.2% [100 µM] (active).
Regarding `N#Cc1c(N2CCOCC2)nc(=S)[nH]c1-c1ccco1`, the growth in assay [1] was 74.5%; in assay [2], 63.2%; in assay [3] it was 74.5%; in [4] it was 35.7%; in assay [5], 50.1%; in [6], -11.6% (active). Further, the growth in assay [7] was 49.6%; in [8], 83.6%; in assay [9], 65.8%; in assay [10] it was 75.7%.
As for `CC(C)C1=NOC(=O)C1=Cc1cn(-c2ccccc2)nc1-c1ccc(Cl)cc1`, the growth in assay [1] was 84.8%; in [2] it was 92.6%; in assay [3] it was 93.9%; in [4], 92.4%; in assay [5] it was 85.3%; in assay [6], 86.9%. For the same molecule, the growth in assay [7] is 80.8%; in assay [8] it was 100%; in [9] it was 80.7%; in assay [10], 99.6%.
Turning to `COc1ccc2c(c1)c(-c1noc(C(=O)c3cn(C)c4ncc(Br)cc34)n1)cn2C`, the growth is 30.1% in assay [1]; 26.6% in [2]; 92.9% in assay [3]; 53.1% in assay [4]; 76.7% in assay [5]; 7.92% (active) in assay [6]. Besides, the growth in assay [7] was 67.9%; in assay [8], 28.1%; in assay [9], 59%; in assay [10], 68.4%.
For `CC[C@]12C=CCN3CC[C@@]4(c5ccc(OC)cc5N(C)[C@H]4[C@@](O)(C(=O)OC)[C@@H]1OC(=O)CCC(=O)N[C@H](Cc1c[nH]c4ccccc14)C(=O)OC)[C@@H]32`, the growth in [1] is -28% [100 µM] (active); in [2], -37.2% [100 µM] (active); in assay [3] it was -53.9% [100 µM] (active); in [4], -7.11% [100 µM] (active); in assay [5], -65.7% [100 µM] (active); in [6], -56.7% [100 µM] (active). Moreover, the growth is -16.2% [100 µM] (active) in assay [7], -30.9% [100 µM] (active) in assay [8], -47.1% [100 µM] (active) in assay [9] and 0.36% [100 µM] (active) in assay [10].
For `Cc1cccc(C[C@H](NC(=O)Nc2ccc(Cl)cc2F)C(=O)N[C@@H]2C(=O)N3C[C@H](O)C[C@H]3C(=O)N3CCN(C)C[C@H]3C(=O)N[C@@H](C)C(=O)N3C[C@H](C)C[C@H]3C(=O)O[C@H]2C)c1`, the growth in assay [1] was 35.3%; in assay [2] it was 45.2%; in assay [3], 65.7%; in assay [4] it was 34.3%; in [5] it was 27.7%; in assay [6] it was 33.2%. In addition, the growth in [7] was 33.2%; in assay [8], 35.6%; in assay [9], 66.6%; in assay [10] it was 11.2%.
For the molecule `C=C(C)[C@@H]1CC[C@]2(COC(=O)c3ccccc3C(=O)O)CC[C@]3(C)[C@H](CC[C@@H]4[C@@]5(C)CC[C@H](OC(=O)c6ccccc6C(=O)O)C(C)(C)[C@@H]5CC[C@]43C)[C@@H]12`, the growth in assay [1] is 6.7% [100 µM] (active); in assay [2], 25.9% [100 µM]; in assay [3], 30.7% [100 µM]; in assay [4], 3.17% [100 µM] (active); in assay [5], 19.7% [100 µM]; in assay [6], -22.3% [100 µM] (active). For the same molecule, the growth in assay [7] is 46.8% [100 µM]; in assay [8] it was 51.3% [100 µM]; in assay [9], 1.64% [100 µM] (active); in assay [10], 99.3% [100 µM].
As for `Fc1ccc(NC(=S)c2ccccc2)cc1`, the growth in assay [1] is 104%; in assay [2] it was 99.1%; in assay [3] it was 106%; in assay [4], 113%; in assay [5], 107%; in assay [6] it was 86.5%. Besides, the growth in assay [7] is 96.3%; in assay [8], 98.8%; in assay [9] it was 99.5%; in assay [10], 113%.
On to `C[C@]12CCc3c(ccc4cc(O)ccc34)[C@@H]1CC[C@H]2O`, for which the growth is 95.7% in [1]; 91.9% in [2]; 105% in [3]; 103% in assay [4]; 102% in assay [5]; 84.1% in assay [6]. Further, the growth was 88.3% in assay [7], 108% in assay [8], 104% in [9] and 108% in [10].
In the case of `COc1cc2c(cc1OCCCCCOc1ccc(-n3c(C)nc4ccccc4c3=O)cc1)N=C[C@@H]1CCCN1C2=O`, the growth in assay [1] is -20.1% (active); in assay [2], 2.04% (active); in assay [3], -31.2% (active); in [4], -29% (active); in [5], -31.2% (active); in [6] it was -17.8% (active). For the same molecule, the growth was -33.5% (active) in assay [7], 7.25% (active) in assay [8], -42.5% (active) in [9] and -22.3% (active) in [10].
Take `CCCCN(CCCC)CC(O)c1ccc(OCc2ccccc2)c2ccccc12` (stereo not given): the growth in assay [1] is 61.2%; in assay [2] it was 104%; in assay [3], 90%; in [4], 109%; in assay [5], 83.1%; in assay [6] it was 76.6%. The growth in assay [7] is 23.7%; in [8], 86.1%; in assay [9], 84.6%; in assay [10] it was 87.9%.
Regarding `COCCCNc1nc(NC(=O)c2cc(Br)cc(C(F)(F)F)c2)cc(-c2cccnc2)n1`, the growth in assay [1] is 103%; in assay [2], 91.8%; in [3] it was 99.9%; in assay [4] it was 91.8%; in [5] it was 85.7%; in assay [6], 57.9%. Besides, the growth in assay [7] is 83.6%; in assay [8], 82%; in assay [9], 85.8%; in assay [10], 96.4%.
Consider `O=C(Nc1ccc(C(=O)/C=C/c2ccc(N3CCOCC3)cc2)cc1)Nc1ccc([N+](=O)[O-])cc1`, for which the growth was 83.4% in [1]; 45% in assay [2]; 63.1% in [3]; 105% in [4]; 67.9% in assay [5]; 120% in assay [6]. Moreover, the growth in assay [7] is 84.1%; in [8], 81.3%; in assay [9], 111%; in assay [10], 109%.
As to `CO[C@H]1CC[C@@]2(C)C(=CC[C@H]3[C@@H]4C[C@H](O)C[C@@]4(C)CC[C@@H]32)C1`, the growth in [1] is 67.8%; in assay [2] it was 82.4%; in [3], 91.3%; in assay [4], 62.4%; in [5] it was 42.9%; in assay [6] it was 35.6%. Further, the growth in assay [7] is 71.6%; in assay [8], 81.9%; in assay [9], 61.5%; in assay [10] it was 61.5%.
In the case of `O=[N+]([O-])c1cccc(/C=C/c2ccc3ccccc3n2)c1`, the growth was 85.8% in [1]; 82.9% in [2]; 74.3% in assay [3]; 55.5% in [4]; 77.1% in assay [5]; 66.6% in assay [6]. The growth in [7] was 47.5%; in [8] it was 79.5%; in assay [9], 70.4%; in assay [10], 91.7%.
Consider `Cc1cc[n+](CCCCCCCCCC[n+]2ccc(C)cc2)cc1`, for which the growth is 68.8% in assay [1]; 68.3% in assay [2]; 109% in assay [3]; 87.7% in assay [4]; 98.7% in assay [5]; 99.8% in assay [6]. Further, the growth in assay [7] is 91.6%; in assay [8], 73.3%; in assay [9], 97.5%; in assay [10], 103%.
With `Cn1cc(-c2noc(-c3cn(C)c4ncc(F)cc34)n2)c2cc(Br)ccc21`, the growth in assay [1] was 79.9%; in assay [2], 98.7%; in assay [3] it was 53.7%; in assay [4], 67.8%; in assay [5], 22.8%; in assay [6], 81.1%. The growth in assay [7] is 74.8%; in assay [8], 45.2%; in [9], 49.4%; in assay [10], 77.9%.
For the molecule `CCn1cc(-c2ccnc(NCCNS(=O)(=O)c3cccc4ccccc34)c2)c(-c2cccc(O)c2)n1`, the growth in assay [1] is 100%; in assay [2], 94.2%; in assay [3] it was 98.9%; in assay [4], 113%; in assay [5] it was 102%; in assay [6] it was 79.8%. Further, the growth was 105% in [7], 103% in assay [8], 92.3% in assay [9] and 112% in [10].
In the case of `O=C1/C(=C\c2cccn2Cc2ccccc2)c2ccccc2N1c1c(Cl)cccc1Cl`, the growth in [1] was 68.7%; in assay [2], 53.1%; in assay [3], 54.8%; in assay [4], 77.2%; in assay [5], 42.7%; in assay [6], 1.73% (active). Besides, the growth in assay [7] was 88.9%; in assay [8], 53.1%; in [9], 89%; in [10] it was -6.31% (active).
Consider `COC(=O)C(=Cc1ccccc1[N+](=O)[O-])C(=O)OC`, for which the growth in [1] was 38.8%; in [2], 97.6%; in assay [3] it was 54.9%; in assay [4] it was 104%; in [5], 41.2%; in [6], 16.5%. For the same molecule, the growth in assay [7] was -3.3% (active); in assay [8], 44.2%; in assay [9], 41.3%; in assay [10], 38%.
